# Data as given in ChEMBL document CHEMBL3988442, “University of Dundee, Small-Polar-MMV Screening Library” (2021).
# In all, about 48,000 compounds went through this assay and about 13,000 (27%) showed an effect of 50% or more. The list shows a part of the results.
# System: Wolbachia pipientis
# Assay: Anti-Wolbachia Cell-Based Screen
# Type: functional
# Parameters: scale not given: in the data most compounds retested in dose-response had high values
# Details: 5 µM
row,Structure (SMILES),Percent Effect
1,Cc1nccnc1N1CCC(Cc2ccccc2Cl)(C(=O)O)CC1,4.229%
2,O=C(CCn1ccc2cc(Br)ccc21)/N=c1\[nH]nc(C2CCCO2)s1 (stereo unspecified),98.02%
3,CN(C)C(=O)N[C@@H]1CN(Cc2ccc3c(c2)OCO3)[C@@H]2CCCO[C@@H]21.O=C(O)C(F)(F)F,-22.69%
4,CN(C)CC1(O)CCN(C(=O)c2cnc(-c3ccccn3)nc2)C1 (stereo unspecified),-10.46%
5,Cn1nccc1CN1CCCC(COc2ccccc2F)C1 (stereo unspecified),162.8%
6,CN(C)S(=O)(=O)NCc1cccnc1Oc1ccccc1F,-2.54%
7,CCc1nc(C2CCCN2CC(=O)Nc2cc(C)no2)no1 (stereo unspecified),85.76%
8,O=C(O)CCc1cc2n(n1)CCCN(C(=O)c1ccc3cc[nH]c3c1)C2,-27.67%
9,CN(C)CC1CN(Cc2ccc3c(c2)OCO3)Cc2nccn2C1.O=C(O)C(F)(F)F.O=C(O)C(F)(F)F (stereo unspecified),4.386%
10,CNC(=O)c1ccc(=O)n(Cc2csc(C(C)(C)C)n2)c1,14.6%
11,N#Cc1ccc(CN2CCCN(C(=O)CCn3cncn3)CC2)cc1,-4.749%
12,O=C(c1ccc(=O)[nH]n1)N1CC(c2nc(Cc3ccccc3)no2)C1,-16.23%
13,CNC(=O)c1ccc(C2CN(C(=O)c3cnn(C)c3)CCO2)nc1 (stereo unspecified),109.7%
14,CCc1ccc(CN2CCN(C(=O)C(C)C)[C@@H]3CS(=O)(=O)C[C@@H]32)cc1,-2.722%
15,N#Cc1ccc(OC[C@]23COC[C@H]2CN(c2ncccn2)C3)nc1,98.67%
16,Cc1ncsc1CNc1ccn(Cc2ccccc2)n1,-3.966%
17,COCc1cn(C2CCN(Cc3ccc(Cl)s3)CC2)nn1,0.9369%
18,CN(C)C(=O)N1CCN(Cc2noc(Cc3ccccc3)n2)CC1,-7.499%
19,CCN(C)C(=O)c1cccc(S(=O)(=O)NCCc2nc(C)cc(=O)[nH]2)c1,-0.1797%
20,Cc1nnc(N2C[C@H]3OCC[C@H]3[C@H](C(=O)NCC3CC3)C2)s1.O=C(O)C(F)(F)F,-6.656%
21,CC(C)(C)C(=O)N1CCC(COCc2ccccc2)C1 (stereo unspecified),14.31%
22,O=C(CCC1CCCO1)NCCCC(=O)Nc1ccc(Cl)cc1 (stereo unspecified),132.9%
23,O=C(CNC(=O)C1CC1)NCC1CCCC1,-13.86%
24,COc1ccc(-c2c[nH]c(C3CC(=O)N(CC(C)C)C3)n2)cc1 (stereo unspecified),-5.236%
25,Cc1nnc(N2CCC(CCn3ccnc3C)CC2)o1,2.305%
26,Cc1n[nH]c(CCC(=O)N2CCOC(Cc3ccccc3)C2)c1C (stereo unspecified),0.4396%

row,Structure (SMILES),Percent Effect
1,Cc1csc([C@@H]2C[C@H]3CN(c4ncc(F)cn4)C[C@H]3O2)n1.O=C(O)C(F)(F)F,98.65%
2,Cc1nc(CN2CCC3(CC2)CCN(C(=O)c2cscn2)C3)cs1.O=C(O)C(F)(F)F,-22.9%
3,CC(CN1CCCC1)C(=O)NCC1CCN(c2cnn(C)c(=O)c2)CC1 (stereo unspecified),-3.002%
4,Cc1cccc(COC[C@@H]2CC[C@H]3[C@H](CCN3Cc3ccco3)O2)n1.O=C(O)C(F)(F)F.O=C(O)C(F)(F)F,-8.217%
5,Cc1cccc2[nH]c(C3CCCN(Cc4ccccc4C(=O)O)C3)nc12 (stereo unspecified),94.13%
6,CC(C)N(CC(N)=O)C(=O)c1cc(F)ccc1N1CCN(C)CC1,95.17%
7,Cc1cccc(CO[C@@H]2C[C@H]3CN(C(=O)c4cnccn4)CCN3C2)n1,-10.31%
8,O[C@H]1[C@H](NCCSc2ccccn2)c2ccccc2C12CCNCC2,-1.82%
9,CC(C)COCCC(=O)NCCC(=O)N1CCN(c2ccccn2)CC1,140.4%
10,CNS(=O)(=O)c1cccc(C(C)NCc2ccc(C)c(C)c2)c1 (stereo unspecified),-2.241%
11,Cc1nn(C)c(C)c1C1CCCN1CCOc1ccccc1C#N (stereo unspecified),-7.684%
12,CN(Cc1ccc(F)cc1)CC1(O)CCN(C(=O)c2ccn(C)n2)C1 (stereo unspecified),136.3%
13,CCc1nc(CN2CCCC(NCc3nc(C)c(C)o3)C2)no1 (stereo unspecified),135.7%
14,Cc1ccc(C(=O)N2CCSCC2)cc1NC(C)C,-20.08%
15,CC1(C)[C@H](Cc2cc(CN3CCCCC3)on2)C[C@@H]1NS(C)(=O)=O,-2.638%
16,CC(C)[C@@H]1CN(C(=O)CCc2ccc(F)cc2)C[C@H]1C(=O)O,-26.1%
17,CC(C)C1SCC(=O)Nc2c1cnn2-c1ccc(F)cc1 (stereo unspecified),81.09%
18,O=c1cc(N2CCNCC2)cnn1CCCn1cccn1,6.31%
19,c1cnnc(N2CCCC2CNCCc2cccs2)c1 (stereo unspecified),5.045%
20,CC(=O)N1CCC(N2CCOC[C@H]2c2nc(C(C)(C)C)c[nH]2)CC1,-20.09%
21,Cn1nccc1C(=O)N1CCOC(Cc2ccc(F)cc2)C1 (stereo unspecified),-2.544%
22,Cc1cc(C)c(C(=O)N2CCOC(c3cccs3)C2)c(=O)[nH]1 (stereo unspecified),-5.418%
23,NC(=O)C1CCN(CCCc2ccc(C(F)(F)F)cc2)CC1,5.084%
24,Cc1ccc(SCCN(C)C(=O)c2cn([C@H]3CC[C@@H](N)CC3)nn2)cc1,1.127%
25,COc1cccc(-c2c[nH]c(C3CCCN3)n2)c1.Cl.Cl (stereo unspecified),-13.27%
